Pf Dd2 growth = blocks in vitro growth of P. falciparum Dd2. P. falciparum Dd2 growth, SYBR Green, 72 h. hit rate 4.3% among 120,000. Potency, µM (titrated, usually from 28.9 µM), inactives show at the highest dose activity, negative = inhibition, actives largely listed as inhibitors; active means well fitted inhibition curve with a large enough effect;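 further: plate controls were DMSO vehicle for no effect and reference drug for full effect; nearly all actives have a fitted effect of over 65% in size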
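Readout: SYBR Green fluorescence, 485 nm excitation, 535 nm emission, after ~16 h lysis at 37C. Before that, Dd2-infected red cells (2.5% hematocrit) grew 72 h with compound, 29 uM top final concentration.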
Active calls of the source: *; i = inactive; ! = not active in a repeat; [ ] = another dose, or the depositor's remark. Shown is part of a subset that was picked to be rich in hits. Potency means the concentration at half of the fitted maximal effect.

SMILES | Pf Dd2 growth
Cc1cccc(C)c1CN1CCCC12Cc1ccccc1CNC2=O (centres undefined) | 2.5µM*
COCC(=O)N1CCCN(C(=O)CSc2ccncc2)CC1 | -1%
O=C(O)Cc1cccn1-c1cccc(Cl)c1 | i
O=C(CC[C@H]1NC(=O)c2ccccc2NC1=O)NCCCc1nc2ccccc2[nH]1 | -10%
COc1ccc(S(=O)(=O)N2CCN(C(=O)c3csc(C)n3)CC2)cc1 | -16%
COc1ccc(C(=O)N(C)C2CCc3ccccc32)cc1 (centres undefined) | i
COCCNc1nc2c(S(=O)(=O)c3ccc(C)c(C)c3)nnn2c2ccc(Cl)cc12 | 12%
c1ccc(-c2nc3ncccc3[nH]2)nc1 | 19%[44.1 µM]
COC(=O)c1ccc(NC(=O)CC2Nc3cc(C)c(C)cc3NC2=O)cc1 (centres undefined) | 4µM*
Cc1ccc(S(=O)(=O)N2CCC(n3cnnc3C)CC2)cc1Cl | -16%
Cc1cccc(C(=O)N2CCOc3ccc(CCC(N)=O)cc3C2)c1 | -18%
CC(C)(Oc1nn(Cc2cccc(Cl)c2)c2ccccc12)C(=O)NCc1ccncc1 | -6%[44.1 µM]
COc1cccc(CN2CCC3(CC2)COc2ccccc2C(=O)N3)c1 | i
O=C(CCCCCn1c(=O)[nH]c2ccccc2c1=O)NCc1ccc(Cl)cc1 | i
COc1ccc(Cl)cc1NC(=O)c1oc2ccc(S(=O)(=O)N3CCCCC3)cc2c1C | 41%
Cc1cccc(NC(=O)Cn2c(N3CCC(C)CC3)nc(C)cc2=O)c1 | -16%
O=C(Cn1ncc2c3ccccc3n(Cc3ccccc3F)c2c1=O)NCCCc1ccccc1 | 4%
CC(C)CCN1CCC(N2CCN(C(=O)CC3CCCCC3)CC2)C1=O (centres undefined) | -14%
COc1ccc(CNC(=O)Cn2c(C)cc3nc4n(c(=O)c32)CCC4)cc1 | -7%
O[C@@H]1C[C@@H](c2nc(Cc3ccccc3)no2)N(Cc2ccc(F)cc2)C1 | i
COc1nc2nc(CCc3ccccc3)n(C)c2cc1-c1ccncc1 | -12%[44.1 µM]
COc1ccc(C(=O)Nc2ccc(-c3noc([C@@H]4CCCN4Cc4c[nH]c5ccccc45)n3)cn2)cc1 | 7.9µM*
CCC(=O)N1CCN(c2nc3c(s2)CC(C(=O)NCc2ccc(F)cc2)CC3)CC1 (centres undefined) | -29%
COc1ccc(NC(=O)Cn2ccn3nc4c(c3c2=O)CCCCC4)cc1 | 13%
Cc1cc(C(=O)N2CCCC(CCc3c(F)cccc3F)C2)no1 (centres undefined) | i
SMILES | Pf Dd2 growth
Cc1ccc(-c2noc([C@@H]3Cc4nc[nH]c4CN3C(=O)CCC(=O)O)n2)cc1 | -15%[44.1 µM]
COc1ccc(C(=O)NC2CCN(c3cc(-c4ccc(Cl)cc4)[nH]n3)C2)cc1F (centres undefined) | i
CCN(CC)C(=O)C[C@@H]1CCNC[C@@H]1Cc1cc(-c2ccccn2)on1 | -17%[44.1 µM]
CCCN(CCC)CCNC(=O)c1cc2c(-c3ccccc3F)nn(C)c2s1 | 4µM*
CCc1ncn2ccn(Cc3ccccc3F)c(=O)c12 | i
CCC(=O)N1CCCC(c2nc(C(C)C)no2)CCNC(=O)CC1 (centres undefined) | -2%
O=C(NC1CCN(C(=O)N2CC3CC(C2)[C@H]2CCCC(=O)N2C3)CC1)c1ccccc1 (some centres undefined) | -7%
CNc1ccc(-c2noc([C@@H]3CCCN3Cc3cnc4ccccc4c3)n2)cn1 | -24%[44.1 µM]
COc1ccc(C(=O)N2CCC3(CC2)COc2ccccc2CN3)cc1 | 1.4µM*
OCC1(Cc2ccccc2F)CCCN(c2nccc(C(F)(F)F)n2)C1 (centres undefined) | i
CCc1cccc(NC(=O)Cn2c(=O)n(CC3CCC(C(=O)NCCc4ccccc4)CC3)c(=O)c3ccccc32)c1 (centres undefined) | 3.5µM*
Cc1cc(Cl)ccc1OCCN1CCN(CC2(O)CCCNC2)CC1 (centres undefined) | 8.9µM*
CC(=O)NCC(=O)N1Cc2ccccc2CC2(CCCN2CC2CCNCC2)C1 (centres undefined) | 3%
CCC(=O)Nc1cc(C(=O)NCC(C)C)c2ccc(C)nc2c1 | -6%
CCc1nc(-c2c3n(c(=O)n(CC(=O)Nc4cccc(C)c4C)c2=O)CCCC3)no1 | -14%
COc1cc(=O)n2c(c1C(=O)Nc1ccc(C)cc1)CCCC2 | i
CN1CCCN(C(=O)CCc2ccccc2)c2ccccc21 | i
Cc1cc(C)c([S+](=O)([O-])c2nnn3c2nc(N2CCOCC2)c2ccccc23)c(C)c1 | 8.9µM*
CC(C)c1nnc(C2CN(C(=O)CCc3nc4ccccc4[nH]3)CC23CCOCC3)o1 (centres undefined) | 2%
CNC(=O)[C@@H]1CN(C(=O)CCc2cccc(OC)c2)C[C@H]1CO | 4%
COc1ccc(NC(=O)c2ccc3c(c2)CCN3S(=O)(=O)c2ccc(C)cc2)cc1Cl | 8.9µM*
COC(=O)CNC(=O)C1CCc2nnc(-c3ccc(Cl)nc3)n21 (centres undefined) | 71%
COC[C@@H]1CN(C(=O)c2ccc(F)c(F)c2)C[C@H]1C(N)=O | 3%
CN1CCC(N2CCC(O)(c3csc(CN4CCc5ccccc5C4)n3)CC2)CC1 | i
O=C1CCN(C(=O)c2ccccc2)CCCC(C(=O)NCCCn2cccn2)CCN1 (centres undefined) | 1%
SMILES | Pf Dd2 growth
O=C1[C@H]2CCCN2C(=O)C2C[C@@H](NS(=O)(=O)c3cccs3)CCN12 (some centres undefined) | 1%[44.1 µM]
O=C(O)c1ccc(-c2nc3ccncc3[nH]2)cc1 | 1.3µM*!
Cn1ccnc1CN1C(=O)CO[C@H]2CN(C(=O)c3cccnc3)C[C@H]21 | i
Clc1ccc(CNC[C@H]2Cn3c(-c4ccccc4)cnc3CO2)cc1 | -12%[44.1 µM]
COc1cccc(S(=O)(=O)N2CCN(C3CCN(CCC(C)C)C3=O)CC2)c1 (centres undefined) | -29%
CO[C@H]1[C@H](NC(=O)c2ccc(C)nc2)c2ccccc2C12CCNCC2 | -1%
Cc1noc([C@@H]2CN(Cc3ccc(F)cc3F)C[C@H]2CO)n1 | 22%
Cc1ccc(NC(=O)c2cc3nc(-c4ccccc4)cc(-c4ccccc4)n3n2)cc1 | 45%
COc1cccc(CN2C(=O)C3(SCC(=O)N3c3ccc(C(C)C)cc3)c3ccccc32)c1 (centres undefined) | -22%
COC(=O)[C@]1(C)N[C@H](c2cc(F)c(OC)c(Cl)c2)[C@@H]2C(=O)N(C)C(=O)[C@@H]21 | 9%
Cc1noc(CC2CCN(C(=O)C(C)Oc3ccc4ccccc4c3)CC2)n1 (centres undefined) | -18%
CCc1nc(C)c(C(=O)N[C@H]2COC[C@H]2Cc2cc(C)no2)s1 | -11%
COCc1cc(C[C@@H]2C[C@H](NCc3cccnc3)C2(C)C)no1 | -9%[44.1 µM]
O=C(Nc1ccc(F)c(Cl)c1)N1CCC2(CC1)Oc1ccccc1C(=O)N2Cc1ccccc1F | 3%
Fc1ccc(-c2cnc3n2C[C@H](CN(Cc2ccccc2)Cc2ccccc2)OC3)cc1 | 6.3µM*
Cc1cccc(-n2ncc(C(=O)NCc3ccccn3)c2C2CCN(C(=O)OC(C)(C)C)CC2)c1 | 10µM*
CCC(=O)N1CCC2(CC1)CC(C(=O)N1CCOCC1)N(C)C2 (centres undefined) | -12%
C[C@]1(CO)[C@H]2Cc3sc(NC(=O)c4c(F)cccc4F)nc3[C@@H](CC(=O)NC3CCCC3)[C@]2(C)CC[C@H]1O | 5µM*
COc1ccc(CN2CC(OCc3cccnc3)CN(C(=O)c3ccccn3)CC2=O)cc1 (centres undefined) | 9%
Cc1ccc(NC(=O)N(Cc2ccc3c(c2)OCO3)C2CCN(Cc3ccccc3)CC2)cc1C | -28%
CC1=NOC2(CCN(Cc3ccc(C)cc3)CC2)C1 | i
CC(C)Oc1cccc(-c2n[nH]c3c2CC(=O)N(CCOc2ccccc2)C3)c1 | 8.9µM*
CCN1CCN(c2cc(C)c3cc(NC(=O)/C=C/c4ccc(C)cc4)ccc3n2)CC1 | 1.1µM*
